Experimental findings from PubChem BioAssay are described below.

Values without a mark were called inactive.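 The calls were made as follows: active = compounds killing one labelled cell type while sparing the other, by normalised counts and ratio limits, not self-fluorescent; inactive = the rest.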

A short description of the test: differential killing of epithelial or mesenchymal cells, primary screen, imaging, PC-3E GFP, TEM4-18 mCherry, co-culture (AID 1345086).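 Also: normalised mesenchymal count divided by normalised epithelial count so high means epithelial killing; cells exposed to compound for 72 h before imaging.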 The conditions noted are these: imaging cell counts, at 1 µM, actives lie on both sides, counts scaled to control wells, 1 = unselective.
As to `C=C1[C@@H](C)C2[C@H](Cc3c[nH]c4ccccc34)NC(=O)[C@]23C(=O)/C=C/C(=O)[C@H](OC(C)=O)/C(C)=C/[C@@H](C)C/C=C/[C@H]3[C@@H]1O` (some centres undefined), the red/green cell ratio (normalised) was 1.13.
For `O=C(C/C=C/c1ccc(O)c(O)c1)O[C@H](Cc1ccc(O)c(O)c1)C(=O)O` the value was 1.06; for `C=C1OC(=O)C23C(O)C(=O)CC(OC12)C3C` (centres undefined), 0.89; for `COC(=O)NC1[C@@H](O)C(O)C(CO)O[C@H]1Sc1ccccc1` (some centres undefined), 0.91.
For `COc1c(N2CC[C@@H](CN)C2)c(F)cc2c(=O)c(C(=O)NO)cn(C3CC3)c12` the value was 1.1; for `COc1ccc2c(c1)CCC1C2CC[C@@]2(C)C1CC[C@@H]2O` (some centres undefined), 0.78; for `O=C1OCC[C@@H]1Oc1ccc(Oc2cnc3ccc(Cl)cc3n2)cc1`, 0.83.
With `CCN1CCN(c2c(F)cc3c(=O)c(C(=O)O)cn4c3c2OC[C@@H]4C)CC1`, the red/green cell ratio (normalised) is 0.75.
For `C=C/C(C)=C\CC1[C@](C)(O)CC[C@H]2C(C)(C)CCC[C@]12C` (some centres undefined) the value was 1.09.
For `COC(=O)C1O[C@H](OCc2ccccc2)[C@@H](OC(C)=O)[C@@H](OC(C)=O)C1OC(C)=O` (some centres undefined) the value was 0.86; for `NC(=O)NCCCC(N)C(=O)O` (centres undefined), 1.05.
The value for `CC(C)=CCCC(C)C1CC[C@@]2(C)C3=C(CC[C@]12C)C1(C)CC[C@H](O)C(C)(C)C1CC3` (some centres undefined) was 1.05; that for `O=C(O)CNC(=O)c1ccc([C@H](O)c2ccccc2)cn1` was 0.86; that for `O=C(O)c1cn(C2CC2)c2cc(N3CCN(c4ncncn4)CC3)c(F)cc2c1=O` was 1.22.
